INHIBITION data for 72 compounds are collected here from ChEMBL document CHEMBL4513216, “Probing the Open Global Health Chemical Diversity Library for Multistage-Active Starting Points for Next-Generation Antimalarials” (ACS Infect Dis, 2020).

Screen size: about 68,000 compounds; about 2,700 (4%) showed an effect of 50% or more. The entries come from a sample that favours strong results as a whole.

This test relates to Plasmodium berghei. The test can be described thus: Screen against P. berghei liver stage (PbLuc), transformed with Luciferase, at 2uM. The class given is functional, HepG2. The following applies: tested at 2 uM.
Take `Cc1cc(NC(=O)C(C)Nc2cccc(COCc3ccco3)c2)no1` (configuration not stated): the INHIBITION is 21.57%. For `C=C(C)COc1cccc(CN(C)C(C)c2ccncn2)c1` (configuration not stated), the INHIBITION is recorded as 53.17%. In the case of `O=C(Nc1cnn(COc2ccc(F)cc2Cl)c1)C1CC1` it was 25.24%. `CCC1CC(=O)NCc2nc3sc(C)cn3c21` (configuration not stated): the INHIBITION is on record as -18.57%. In the case of `O=C(CC1CCCCC1)N1C[C@@H]2CC[C@H]1CN(Cc1cccnc1)C2`, the INHIBITION turned out to be 9.56%. To `c1cnc(-c2nn3c(CN4CCCCCC4)nnc3s2)cn1` belongs 55.73%; to `CC(C)CN1CCN(S(=O)(=O)c2cn(C)cn2)[C@H]2CS(=O)(=O)C[C@H]21`, 15.74%; to `O=C(NCCN1CCOCC1)c1ccc(-n2ccc3ccccc32)s1`, 52.4%.

Consider `COc1cccc(C(=O)NS(=O)(=O)c2cccc(C#N)c2)c1`, for which the INHIBITION came out at -49.9%. In the case of `CN(C(=O)c1ccncc1)c1nnc(C2CCOC2)s1` (configuration not stated) it was 24.58%; in that of `Cc1ccc2nc(C(=O)N3C[C@@H](C(=O)O)[C@H](c4cccnc4)C3)cn2c1`, 1.52%.

As to `Cn1nc(CC(C)(C)C)cc1NC(=O)c1ccc2[nH]nnc2c1`, the INHIBITION turned out to be 16.95%. In the case of `CC(C)Cc1cc(NC(=O)c2ccncc2)n(C)n1`, the INHIBITION worked out at 25.46%.

As for `CN(Cc1ccncc1)C1CC2(CCN(c3ncc(F)cn3)CC2)C1`, the INHIBITION is on record as -20.67%.

On to `O=C(c1cc(C2CC2)no1)N1C[C@@H]2CC[C@H]1CN(Cc1ccccn1)C2`, for which the INHIBITION is reported as -62.92%. To `Cc1cc(CN2CCC(CNC(=O)c3ccc4[nH]cnc4c3)C2)[nH]n1` (configuration not stated) belongs -48.91%. With `O=C(NCC1CC1)C1CCC2(CCN(C(=O)c3cccnc3)CC2)O1` (configuration not stated), the INHIBITION worked out at 22.71%. In the case of `CN(Cc1cncnc1)[C@@H]1CN(Cc2ccco2)C[C@@H]2CCCO[C@@H]21` it was -37.2%; in that of `CS(=O)(=O)NCCC(=O)N1Cc2cnc(-c3ccccc3)nc2C1`, -49.29%. Take `O=C1CCC2(CCCN(C(=O)Cc3ccccc3)C2)N1` (configuration not stated): the INHIBITION came to 60.05%. Turning to `CC(C)C(=O)N1CCC2(CC1)NC(=O)[C@H]1CN(Cc3cccnc3)C[C@H]12`, the INHIBITION is listed as 37.54%.

In the case of `Cc1cnn(CC2CCCCN2C(=O)c2cccnc2N(C)C)c1` (configuration not stated), the INHIBITION amounted to 70.27%. Consider `Fc1cccc2[nH]c(CN3CCc4cncnc4C3)nc12`, for which the INHIBITION is 7.24%. In the case of `Cc1nc(CN2CCCC2Cn2cncn2)no1` (configuration not stated) it was -21.93%. Consider `CN(Cc1ccco1)[C@@H]1CN(Cc2ccc(F)cc2)[C@@H]2CCCO[C@H]12`, for which the INHIBITION is listed as -12.36%. As for `O=C(C1CCOCC1)N1CCc2ncc(CN3CCCCC3)n2CC1`, the INHIBITION was 41.28%.

In the case of `Cc1ccc(CN2C[C@H](N3CCOCC3)[C@@H]3OCCC[C@@H]32)o1`, the INHIBITION is recorded as 63.23%. In the case of `COc1cc(N2CCC3(CC2)OCC(=O)NC3C)ncn1` (configuration not stated), the INHIBITION is given as -7.03%.

For `CC(C)CNC(=O)CN1C=Nc2ccccc2S1(=O)=O`, the INHIBITION came to 21.89%. `Cc1ccccc1C1(CNC(=O)CCN2C(=O)CCC2=O)CC1`: the INHIBITION is reported as 26.76%.

For `COc1ccc(N2CCN(C(=O)NC(C)c3nncn3C)CC2)cc1` (configuration not stated), the INHIBITION stood at -11.34%. In the case of `CCOc1ccc(S(=O)(=O)N(CCOC)Cc2ccncc2)cc1F` it was 60.35%; in that of `CN(C)C(=O)NC1COC2(CCN(Cc3ccc(N(C)C)cc3)CC2)C1` (configuration not stated), 53.98%. `CCn1cnnc1CNC(=O)c1cc(Cl)ccc1O`: the INHIBITION is reported as 2.1%.

Consider `CSc1ccc(NCC(=O)NC(=O)NCC(F)(F)F)cc1F`, for which the INHIBITION was found to be 18.63%.

Take `CNc1cc2c(nn1)CCN(C(=O)c1ccc3c(c1)CCC3)C2`: the INHIBITION came out at 29.12%. Regarding `COc1cccc(-c2n[nH]cc2C(=O)NC(C)c2nc(C(C)C)no2)c1` (configuration not stated), the INHIBITION is 33.9%. With `O=C(COc1coc(CN2CCOCC2)cc1=O)Nc1ccc(Cl)cc1`, the INHIBITION is 16.49%. To `O=C1[C@H]2CN(C3CCOCC3)C[C@H]2CN1Cc1cccc(F)c1` belongs 66.67%. In the case of `N#Cc1cc(F)ccc1Cn1cncn1` it was -14.79%; in that of `O=C(Cn1cccn1)NCC1CCN(Cc2cc3ccccc3[nH]2)C1` (configuration not stated), -0.59%. Take `CN(C[C@H]1CN2CC[C@H]1C[C@@H]2CNC(=O)c1ccco1)c1ccccc1`: the INHIBITION was 65.7%. To `CS(=O)(=O)Cc1ccc(CNC(=O)N2CCC(C(N)=O)C2)cc1` (configuration not stated) belongs 31%.

For the compound `CC(=O)N1CCCN(C(=O)CN(C)c2ccc(Cl)cn2)CC1`, the INHIBITION is reported as 12.29%.

With `CCc1cnc(CN(C)C2CCN(CCc3ccccn3)C2)o1` (configuration not stated), the INHIBITION was determined as -3.88%. For `CCOC(=O)CSc1ccc(-c2nc(CC)no2)cn1`, the INHIBITION is reported as 46.51%. In the case of `C[C@@H]1CN(C(=O)CCc2cnn(C)c2)C[C@@]1(O)C1CCC1`, the INHIBITION was 11.33%. In the case of `CNS(=O)(=O)c1cccc(CNC(=O)c2cnn(C)c2C)c1` it was -2.2%; in that of `Cc1cccc(OCCN2CCC(c3ccnn3CCO)CC2)c1`, 7.13%; in that of `CCc1c(C)nn2c(O)cc(C3CCN(C(=O)C4CC4)C3)nc12` (configuration not stated), 11.53%. To `O=C(NCC(=O)N1CCCC1)c1nc(Cc2c(Cl)cccc2Cl)no1` belongs 57.4%; to `Cc1nc2n(n1)CC(NCc1cc(Cl)c3c(c1)OCCCO3)CC2` (configuration not stated), 3.86%. In the case of `CN1C[C@@H](F)[C@@H](OCc2nc3ccccc3[nH]2)C1` it was 40.83%. As for `CCS(=O)(=O)c1ccc(N2CCC(N)CC2)cc1`, the INHIBITION came out at 67.9%.

Consider `Cc1ccc2c(n1)N(Cc1cccnc1)CCN(C1CCOCC1)C2`, for which the INHIBITION came out at -91.9%. In the case of `CS(=O)(=O)NCCNC(=O)NC1(c2ccc(F)cc2)CCCC1` it was 52.3%; in that of `CNC(=O)N1CCC2(COCc3c(C)nc(NCc4ccco4)nc32)C1` (configuration not stated), 16.91%; in that of `O=C(NCc1nnc2n1CCC2)c1ccc(Br)s1`, 22.39%. To `CC(=O)N1CCc2ccc(NC(=O)c3cn(C)nn3)cc2C1` belongs 29.65%. In the case of `CC(c1ccc(F)c(F)c1)N1CCN(Cc2nccn2C)CC1` (configuration not stated) it was 62.13%. Consider `Cc1ccc(OCC2CCCN(C(=O)CN3CCOCC3)C2)cc1` (configuration not stated), for which the INHIBITION worked out at 38.67%.

Regarding `Cc1nonc1C1CCCN1C(=O)c1cn2ccsc2n1` (configuration not stated), the INHIBITION stood at -120.95%. To `CN(C)C1CCN(C(=O)c2cc(-c3ccn(C)n3)n3ccccc23)CC1` belongs -40.37%; to `CCCn1nc2c(cc1=O)CN(Cc1ncc(C(C)(C)C)o1)CC2`, 27.85%; to `Cn1cc(CN2CC[C@@H]3O[C@H](C(=O)N4CCOCC4)C[C@@H]32)cn1`, 86.68%. In the case of `CN(C)C(=O)[C@@H]1C[C@@H]2CCN(Cc3nccs3)C[C@@H]2O1` it was -31.39%; in that of `CCc1ccccc1CN1CC[C@@H](NC(=O)c2cccnc2)[C@H](O)C1`, -44.59%; in that of `CCc1nc(NC(=O)NCCc2cscn2)nn1C`, 1.88%. Turning to `CC[C@H]1CN(S(=O)(=O)c2ccc(OC)cc2)CC[C@H]1CC(=O)O`, the INHIBITION is on record as 45.73%. With `Cc1cc(C(=O)NCC(C)C)c2c(C3CCCN3)noc2n1` (configuration not stated), the INHIBITION was -14.61%. To `CC(C)(C)NS(=O)(=O)c1cc(NC(=O)C2CC2)ccc1F` belongs 62.51%; to `CNC(=O)CS(=O)(=O)C1CCN(S(=O)(=O)c2ccccc2Cl)CC1`, 68.69%.
